Measured values reported in ChEMBL document CHEMBL3433997, “St. Jude Leishmania screening dataset” (2016).

What was measured:
Assay type in all cases: functional
[1] = biological target: Solute carrier family 2, facilitated glucose transporter member 1 (Homo sapiens) (UniProt P11166); assay: ST_JUDE_LEISH: Cytotoxicity at 2uM final concentration against transgenic Leishmania Mexicana promastigotes LmGLUT1 that are glucose transport deficient and complemented with the human glucose transporter GLUT1. Activity is measured by DNA content using SYBR green in vitro
Chain of Solute carrier family 2, facilitated glucose transporter member 1 (Homo sapiens) (P11166 whole entry): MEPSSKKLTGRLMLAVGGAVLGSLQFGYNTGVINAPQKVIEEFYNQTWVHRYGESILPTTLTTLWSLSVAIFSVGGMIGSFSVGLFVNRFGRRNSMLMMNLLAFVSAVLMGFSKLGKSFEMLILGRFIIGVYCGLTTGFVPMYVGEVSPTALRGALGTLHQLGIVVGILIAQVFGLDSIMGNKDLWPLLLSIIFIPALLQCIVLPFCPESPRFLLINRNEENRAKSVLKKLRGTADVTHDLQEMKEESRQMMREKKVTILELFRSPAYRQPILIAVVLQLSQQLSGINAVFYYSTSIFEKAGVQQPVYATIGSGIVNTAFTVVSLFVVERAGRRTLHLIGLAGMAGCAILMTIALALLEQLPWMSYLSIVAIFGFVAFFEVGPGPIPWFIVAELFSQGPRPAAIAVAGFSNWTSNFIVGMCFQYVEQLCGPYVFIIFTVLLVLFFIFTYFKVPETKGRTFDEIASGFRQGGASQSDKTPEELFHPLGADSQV

[2] = biological target: Hexose transporter 1 (Plasmodium falciparum) (UniProt O97467); assay: ST_JUDE_LEISH: Cytotoxicity at 2uM final concentration against transgenic Leishmania Mexicana promastigotes LmPfHT that are glucose transport deficient and complemented with the Plasmodium falciparum hexose transporter. Activity is measured by DNA content using SYBR green in vitro
[3] = biological target: Glucose transporter (Leishmania mexicana) (UniProt O61059); assay: ST_JUDE_LEISH: Cytotoxicity at 2uM final concentration against transgenic Leishmania Mexicana promastigotes LmGT2 that are glucose transport deficient and complemented with the L. Mexicana glucose transporter 2. Activity is measured by DNA content using SYBR green in vitro

SMILES	inhibition [1]	inhibition [2]	inhibition [3]
COc1cc(-c2nc3ccc(N4CCN(C)CC4)cc3[nH]2)cc(OC)c1OC	2.08%	2.62%	4.21%
CCCCN(CCCC)CCCCNc1c2ccccc2nc2ccccc12	26%	31.3%	12.3%
Cc1cc(NC(=O)c2coc3cc(F)c(N4CC(C)N(C)C(C)C4)cc23)ccc1-n1ccnc1 (stereo unspecified)	2.32%	1.16%	-1.58%
COc1ccc(NC(=O)[C@H](Cc2ccccc2)Nc2cc(C)nc(NCCN3CCCC3)n2)cc1	11.2%	9.21%	7.49%
CCCCCCCN1CCC(NC(=O)Nc2ccnc3ccc(OC)cc23)C(CO)C1 (stereo unspecified)	-0.96%	-1.62%	-3.37%
CC(=O)N[C@H](C(=O)Nc1ccc(-c2cccc(-c3nc4cccc(C)c4[nH]3)c2)cc1)C(C)C	1.35%	3.2%	2.45%
C=CCNC(=O)CCCNC(=N)N	1.5%	1.22%	-0.35%
Cc1[nH]c(C)c(-c2ccc(-c3cc(C(F)(F)F)cc(C(F)(F)F)c3)nc2)c(=O)c1Br	4.9%	5.44%	5.42%
Cc1cccc2c3c([nH]c12)C1(CCN(CCc2ccccc2)CC1)NC(C(=O)NCc1ccccc1)C3 (stereo unspecified)	4.58%	5.51%	0.71%
Cc1cccc2nc(-c3cccc(-c4ccc(NC(=O)C5CCCO5)cc4)c3)[nH]c12 (stereo unspecified)	6.93%	3.31%	2.04%
O=C(NCC(CCN1CCC(c2c[nH]c3ccccc23)CC1)c1ccccc1)Nc1ccc(Cl)c(Cl)c1 (stereo unspecified)	5.74%	2.72%	2.16%
Oc1ccc(CCNc2nc(NCCCOc3cccc(-c4ccccc4)c3)nc(N3CCNCC3)n2)cc1	2.65%	2.83%	2.5%
